{
  "source": "the supplement of paper PMC3545927",
  "target": "furin, P09958",
  "sequence (P09958 whole entry, the tested form may be a part)": "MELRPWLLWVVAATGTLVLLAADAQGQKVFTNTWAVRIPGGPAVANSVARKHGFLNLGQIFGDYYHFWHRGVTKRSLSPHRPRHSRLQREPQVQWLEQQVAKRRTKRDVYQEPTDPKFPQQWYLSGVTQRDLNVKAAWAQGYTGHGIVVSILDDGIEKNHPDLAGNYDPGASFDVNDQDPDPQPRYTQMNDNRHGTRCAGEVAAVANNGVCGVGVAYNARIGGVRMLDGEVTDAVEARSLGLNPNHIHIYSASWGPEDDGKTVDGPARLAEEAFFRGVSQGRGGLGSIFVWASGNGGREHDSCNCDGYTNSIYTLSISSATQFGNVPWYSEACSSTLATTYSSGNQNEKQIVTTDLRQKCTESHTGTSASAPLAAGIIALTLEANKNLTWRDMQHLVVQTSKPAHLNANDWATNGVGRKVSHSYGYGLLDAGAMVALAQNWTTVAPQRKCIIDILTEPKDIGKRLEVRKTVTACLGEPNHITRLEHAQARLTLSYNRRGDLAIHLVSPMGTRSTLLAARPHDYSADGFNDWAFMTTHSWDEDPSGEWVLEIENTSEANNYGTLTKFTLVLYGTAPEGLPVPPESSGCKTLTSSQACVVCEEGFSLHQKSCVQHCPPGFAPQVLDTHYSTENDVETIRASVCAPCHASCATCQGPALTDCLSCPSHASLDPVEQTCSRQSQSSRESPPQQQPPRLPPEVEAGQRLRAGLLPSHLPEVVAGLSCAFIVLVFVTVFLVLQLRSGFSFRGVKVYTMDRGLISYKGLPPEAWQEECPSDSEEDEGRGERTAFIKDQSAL",
  "experiment": "furin cleavage Z-score vs untreated control; higher = more cleavage, active = 3.5 or more, inactive = 1 or less, 8 variable residues between constant flanks",
  "outline": "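Cleavage by purified furin was measured on 8-mer peptides fused to a cDNA oligonucleotide and held on magnetic beads by their N-terminus. Reactions (0.01 ml, 1:10 enzyme:substrate) ran 7.5, 15 or 30 min in 50 mM HEPES pH 7.5 with CaCl2 and NaCl. Released DNA was adapter-tagged by PCR and sequenced, with read counts giving abundance. Log counts versus furin-free reactions were lowess-adjusted and scaled by median absolute deviation to give the cleavage Z-score.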",
  "note": "Some of the results follow. The hit rate among all sequences tested is not known here.",
  "data": [
    {"sequence": "CAEVVTSTWYAGNASASA", "note": "[HC2249]", "values": [
      {"measurement": "furin cleavage Z-score", "setting": "7.5 min", "value": "-1.56 (inactive)"},
      {"measurement": "furin cleavage Z-score", "setting": "15 min", "value": "-0.21 (inactive)"},
      {"measurement": "furin cleavage Z-score", "setting": "30 min", "value": "-0.098 (inactive)"}
    ]},
    {"sequence": "CALKKRSYFGAGNASASA", "note": "[FS-2870]", "values": [
      {"measurement": "furin cleavage Z-score", "setting": "7.5 min", "value": "0.606 (inactive)"},
      {"measurement": "furin cleavage Z-score", "setting": "15 min", "value": "0.802 (inactive)"},
      {"measurement": "furin cleavage Z-score", "setting": "30 min", "value": 1.4}
    ]},
    {"sequence": "CAEVVNSTWVAGNASASA", "note": "[HC138]", "values": [
      {"measurement": "furin cleavage Z-score", "setting": "7.5 min", "value": "0.467 (inactive)"},
      {"measurement": "furin cleavage Z-score", "setting": "15 min", "value": "-0.699 (inactive)"},
      {"measurement": "furin cleavage Z-score", "setting": "30 min", "value": 1.06}
    ]},
    {"sequence": "CAPPSRARRRAGNASASA", "note": "[FS-73]", "values": [
      {"measurement": "furin cleavage Z-score", "setting": "7.5 min", "value": "5.98 (active)"},
      {"measurement": "furin cleavage Z-score", "setting": "15 min", "value": "6.69 (active)"},
      {"measurement": "furin cleavage Z-score", "setting": "30 min", "value": "6.77 (active)"}
    ]},
    {"sequence": "CADVNRLKREAGNASASA", "note": "[FS-648]", "values": [
      {"measurement": "furin cleavage Z-score", "setting": "7.5 min", "value": "14.4 (active)"},
      {"measurement": "furin cleavage Z-score", "setting": "15 min", "value": "13.9 (active)"},
      {"measurement": "furin cleavage Z-score", "setting": "30 min", "value": "11.5 (active)"}
    ]},
    {"sequence": "CAGAGRARRRAGNASASA", "note": "[FS-995]", "values": [
      {"measurement": "furin cleavage Z-score", "setting": "7.5 min", "value": "-0.00606 (inactive)"},
      {"measurement": "furin cleavage Z-score", "setting": "15 min", "value": 2.14},
      {"measurement": "furin cleavage Z-score", "setting": "30 min", "value": 1.07}
    ]},
    {"sequence": "CALLSRKKREAGNASASA", "note": "[FS-271]", "values": [
      {"measurement": "furin cleavage Z-score", "setting": "7.5 min", "value": "8.61 (active)"},
      {"measurement": "furin cleavage Z-score", "setting": "15 min", "value": "6.86 (active)"},
      {"measurement": "furin cleavage Z-score", "setting": "30 min", "value": "6.5 (active)"}
    ]},
    {"sequence": "CALLSRPLRGAGNASASA", "note": "[FS-1229]", "values": [
      {"measurement": "furin cleavage Z-score", "setting": "7.5 min", "value": "-0.34 (inactive)"},
      {"measurement": "furin cleavage Z-score", "setting": "15 min", "value": "-0.208 (inactive)"},
      {"measurement": "furin cleavage Z-score", "setting": "30 min", "value": "-1.05 (inactive)"}
    ]},
    {"sequence": "CALLSRKRRRAGNASASA", "note": "[FS-1539]", "values": [
      {"measurement": "furin cleavage Z-score", "setting": "7.5 min", "value": "11.7 (active)"},
      {"measurement": "furin cleavage Z-score", "setting": "15 min", "value": "12.2 (active)"},
      {"measurement": "furin cleavage Z-score", "setting": "30 min", "value": "9.16 (active)"}
    ]},
    {"sequence": "CAPPSREKKVAGNASASA", "note": "[FS-1051]", "values": [
      {"measurement": "furin cleavage Z-score", "setting": "7.5 min", "value": "-1.64 (inactive)"},
      {"measurement": "furin cleavage Z-score", "setting": "15 min", "value": "-0.193 (inactive)"},
      {"measurement": "furin cleavage Z-score", "setting": "30 min", "value": "0.495 (inactive)"}
    ]},
    {"sequence": "CAWLEVVTSTAGNASASA", "note": "[HC2268]", "values": [
      {"measurement": "furin cleavage Z-score", "setting": "7.5 min", "value": "0.509 (inactive)"},
      {"measurement": "furin cleavage Z-score", "setting": "15 min", "value": 1.8},
      {"measurement": "furin cleavage Z-score", "setting": "30 min", "value": 1.63}
    ]},
    {"sequence": "CALLFRSNRDAGNASASA", "note": "[FS-822]", "values": [
      {"measurement": "furin cleavage Z-score", "setting": "7.5 min", "value": "5.19 (active)"},
      {"measurement": "furin cleavage Z-score", "setting": "15 min", "value": "4.77 (active)"},
      {"measurement": "furin cleavage Z-score", "setting": "30 min", "value": "4.55 (active)"}
    ]},
    {"sequence": "CALLSPRGSRAGNASASA", "note": "[HC209]", "values": [
      {"measurement": "furin cleavage Z-score", "setting": "7.5 min", "value": "0.623 (inactive)"},
      {"measurement": "furin cleavage Z-score", "setting": "15 min", "value": "-0.229 (inactive)"},
      {"measurement": "furin cleavage Z-score", "setting": "30 min", "value": "0.325 (inactive)"}
    ]},
    {"sequence": "CAALWRVSAEAGNASASA", "note": "[HC1201]", "values": [
      {"measurement": "furin cleavage Z-score", "setting": "7.5 min", "value": "-1.28 (inactive)"},
      {"measurement": "furin cleavage Z-score", "setting": "15 min", "value": "-0.15 (inactive)"},
      {"measurement": "furin cleavage Z-score", "setting": "30 min", "value": "-1.16 (inactive)"}
    ]},
    {"sequence": "CALLSRRPRDAGNASASA", "note": "[FS-611]", "values": [
      {"measurement": "furin cleavage Z-score", "setting": "7.5 min", "value": "10.2 (active)"},
      {"measurement": "furin cleavage Z-score", "setting": "15 min", "value": "10.5 (active)"},
      {"measurement": "furin cleavage Z-score", "setting": "30 min", "value": "8.78 (active)"}
    ]},
    {"sequence": "CATKSRKKREAGNASASA", "note": "[FS-1493]", "values": [
      {"measurement": "furin cleavage Z-score", "setting": "7.5 min", "value": "12.1 (active)"},
      {"measurement": "furin cleavage Z-score", "setting": "15 min", "value": "10.8 (active)"},
      {"measurement": "furin cleavage Z-score", "setting": "30 min", "value": "8.58 (active)"}
    ]},
    {"sequence": "CALLSCLTVPAGNASASA", "note": "[HC251]", "values": [
      {"measurement": "furin cleavage Z-score", "setting": "7.5 min", "value": "-1.14 (inactive)"},
      {"measurement": "furin cleavage Z-score", "setting": "15 min", "value": "0.458 (inactive)"},
      {"measurement": "furin cleavage Z-score", "setting": "30 min", "value": "-0.633 (inactive)"}
    ]},
    {"sequence": "CALLFLLLADAGNASASA", "note": "[HC521]", "values": [
      {"measurement": "furin cleavage Z-score", "setting": "7.5 min", "value": "-0.353 (inactive)"},
      {"measurement": "furin cleavage Z-score", "setting": "15 min", "value": "-1.02 (inactive)"},
      {"measurement": "furin cleavage Z-score", "setting": "30 min", "value": "-2.28 (inactive)"}
    ]},
    {"sequence": "CALLSRVRREAGNASASA", "note": "[FS-1540]", "values": [
      {"measurement": "furin cleavage Z-score", "setting": "7.5 min", "value": "7.59 (active)"},
      {"measurement": "furin cleavage Z-score", "setting": "15 min", "value": "6.32 (active)"},
      {"measurement": "furin cleavage Z-score", "setting": "30 min", "value": "5.92 (active)"}
    ]},
    {"sequence": "CAFEECSQHLAGNASASA", "note": "[HC1667]", "values": [
      {"measurement": "furin cleavage Z-score", "setting": "7.5 min", "value": 1.36},
      {"measurement": "furin cleavage Z-score", "setting": "15 min", "value": "0.54 (inactive)"},
      {"measurement": "furin cleavage Z-score", "setting": "30 min", "value": "-0.544 (inactive)"}
    ]},
    {"sequence": "CAHNSRKKREAGNASASA", "note": "[FS-1340]", "values": [
      {"measurement": "furin cleavage Z-score", "setting": "7.5 min", "value": "11.8 (active)"},
      {"measurement": "furin cleavage Z-score", "setting": "15 min", "value": "13.6 (active)"},
      {"measurement": "furin cleavage Z-score", "setting": "30 min", "value": "9.48 (active)"}
    ]},
    {"sequence": "CAFHYVTGMTAGNASASA", "note": "[HC1210]", "values": [
      {"measurement": "furin cleavage Z-score", "setting": "7.5 min", "value": "0.168 (inactive)"},
      {"measurement": "furin cleavage Z-score", "setting": "15 min", "value": "-0.792 (inactive)"},
      {"measurement": "furin cleavage Z-score", "setting": "30 min", "value": "-0.653 (inactive)"}
    ]}
  ]
}
